According to the supplement of paper PMC8728848:
Many of the other results were omitted from the sample, so the strongest signals are more common in it than they were.

Columns and labels:
Assay in all cases: glycan array binding signal (z-score within array); higher = stronger binding
Conditions in all cases: glycan notation: IUPAC condensed, linker removed
Fuc(a1-2)Gal(b1-3)GalNAc = target: Fuc(a1-2)Gal(b1-3)GalNAc
Summary of the method: (§1)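 Columns mapping to the same glycan were averaged after glycan names were converted to IUPAC-condensed notation. The data come from 3228 arrays in the Consortium for Functional Glycomics database, limited to those with an available protein sequence. Binding is reported as a within-array Z-score averaged across arrays of one protein sequence and across linkers.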

[1] = target: Fuc(a1-2)Gal(b1-3)GalNAc(b1-4)[Neu5Ac(a2-3)]Gal(b1-4)Glc
Summary of the method: as §1

[2] = target: Fuc(a1-2)Gal(b1-3)GlcNAc(b1-2)Man(a1-3)[Fuc(a1-2)Gal(b1-3)GlcNAc(b1-2)Man(a1-6)]Man(b1-4)GlcNAc(b1-4)GlcNAc
Summary of the method: as §1

[3] = target: Fuc(a1-2)Gal(b1-4)GlcNAc(b1-3)Gal(b1-4)GlcNAc
Summary of the method: as §1

[4] = target: Fuc(a1-2)Gal(b1-4)[Fuc(a1-3)]GlcNAc
Summary of the method: as §1

[5] = target: Fuc(a1-2)Gal(b1-4)[Fuc(a1-3)]GlcNAc(b1-3)Gal(b1-4)[Fuc(a1-3)]GlcNAc
Summary of the method: as §1

[6] = target: Fuc(a1-2)[Gal(a1-3)]Gal(b1-3)GalNAc(b1-3)Gal(a1-4)Gal(b1-4)Glc
Summary of the method: as §1

[7] = target: Fuc(a1-2)[Gal(a1-3)]Gal(b1-3)GlcNAc(b1-3)GalNAc
Summary of the method: as §1

[8] = target: Fuc(a1-2)[Gal(a1-3)]Gal(b1-4)[Fuc(a1-3)]Glc
Summary of the method: as §1

[9] = target: Fuc(a1-2)[GalNAc(a1-3)]Gal
Summary of the method: as §1

[10] = target: Fuc(a1-2)[GalNAc(a1-3)]Gal(b1-4)GlcNAc(b1-2)Man
Summary of the method: as §1

[11] = target: Fuc(a1-3)[Gal(b1-4)]GlcNAc(b1-3)Gal(b1-3)[Fuc(a1-4)]GlcNAc
Summary of the method: as §1

Gal(a1-3)Gal(b1-4)GlcNAc = target: Gal(a1-3)Gal(b1-4)GlcNAc
Summary of the method: as §1

[12] = target: Gal(a1-3)Gal(b1-4)GlcNAc(b1-2)Man
Summary of the method: as §1

Gal(a1-4)Gal(b1-4)GlcNAc = target: Gal(a1-4)Gal(b1-4)GlcNAc
Summary of the method: as §1

[13] = target: Gal(a1-4)Gal(b1-4)GlcNAc(b1-2)Man(a1-3)[Gal(a1-4)Gal(b1-4)GlcNAc(b1-2)Man(a1-6)]Man(b1-4)GlcNAc(b1-4)GlcNAc
Summary of the method: as §1

[14] = target: Gal(b1-3)GlcNAc(b1-2)Man(a1-3)[GlcNAc(b1-4)][Gal(b1-3)GlcNAc(b1-2)Man(a1-6)]Man(b1-4)GlcNAc(b1-4)GlcNAc
Summary of the method: as §1

[15] = target: Gal(b1-3)GlcNAc(b1-2)[Gal(b1-3)GlcNAc(b1-6)]Man(a1-6)[Gal(b1-3)GlcNAc(b1-2)Man(a1-3)]Man(b1-4)GlcNAc(b1-4)GlcNAc
Summary of the method: as §1

[16] = target: Gal(b1-3)GlcNAc(b1-3)GalNAc
Summary of the method: as §1

[17] = target: Gal(b1-3)[Fuc(a1-4)]GlcNAc(b1-2)Man(a1-3)[Gal(b1-3)[Fuc(a1-4)]GlcNAc(b1-2)Man(a1-6)]Man(b1-4)GlcNAc(b1-4)[Fuc(a1-6)]GlcNAc
Summary of the method: as §1

[18] = target: Gal(b1-4)GlcNAc(b1-2)Man(a1-3)[GlcNAc(b1-2)Man(a1-6)]Man(b1-4)GlcNAc(b1-4)GlcNAc
Summary of the method: as §1

[19] = target: Gal(b1-4)GlcNAc(b1-2)[Gal(b1-4)GlcNAc(b1-6)]Man(a1-6)[Gal(b1-4)GlcNAc(b1-2)Man(a1-3)]Man(b1-4)GlcNAc(b1-4)[Fuc(a1-6)]GlcNAc
Summary of the method: as §1

[20] = target: Gal(b1-4)GlcNAc(b1-2)[Gal(b1-4)GlcNAc(b1-6)]Man(a1-6)[GlcNAc(b1-4)][Gal(b1-4)GlcNAc(b1-2)[Gal(b1-4)GlcNAc(b1-4)]Man(a1-3)]Man(b1-4)GlcNAc(b1-4)[Fuc(a1-6)]GlcNAc
Summary of the method: as §1

[21] = target: Gal(b1-4)GlcNAc(b1-3)Gal(b1-4)GlcNAc(b1-3)Gal(b1-4)GlcNAc(b1-3)Gal(b1-4)GlcNAc(b1-2)Man(a1-3)[Gal(b1-4)GlcNAc(b1-3)Gal(b1-4)GlcNAc(b1-3)Gal(b1-4)GlcNAc(b1-3)Gal(b1-4)GlcNAc(b1-2)Man(a1-6)]Man(b1-4)GlcNAc(b1-4)[Fuc(a1-6)]GlcNAc
Summary of the method: as §1

[22] = target: Gal3S(b1-4)[Fuc(a1-3)]Glc6S
Summary of the method: as §1

GalNAc(b1-3)GlcNAc = target: GalNAc(b1-3)GlcNAc
Summary of the method: as §1

GalNAc(b1-4)Gal(b1-4)Glc = target: GalNAc(b1-4)Gal(b1-4)Glc
Summary of the method: as §1

[23] = target: GlcNAc(a1-4)Gal(b1-4)GlcNAc(b1-3)Gal(b1-4)GlcNAc(b1-3)Gal(b1-4)GlcNAc
Summary of the method: as §1

[24] = target: GlcNAc(b1-3)Gal(b1-4)GlcNAc(b1-3)Gal(b1-4)GlcNAc(b1-3)Gal(b1-4)GlcNAc(b1-2)Man(a1-3)[GlcNAc(b1-3)Gal(b1-4)GlcNAc(b1-3)Gal(b1-4)GlcNAc(b1-3)Gal(b1-4)GlcNAc(b1-2)Man(a1-6)]Man(b1-4)GlcNAc(b1-4)[Fuc(a1-6)]GlcNAc
Summary of the method: as §1

[25] = target: GlcNAc(b1-3)Gal(b1-4)GlcNAc(b1-3)Gal(b1-4)GlcNAc(b1-3)Gal(b1-4)GlcNAc(b1-3)Gal(b1-4)GlcNAc(b1-2)Man(a1-3)[GlcNAc(b1-3)Gal(b1-4)GlcNAc(b1-3)Gal(b1-4)GlcNAc(b1-3)Gal(b1-4)GlcNAc(b1-3)Gal(b1-4)GlcNAc(b1-2)Man(a1-6)]Man(b1-4)GlcNAc(b1-4)GlcNAc
Summary of the method: as §1

GlcNAc(b1-3)Man = target: GlcNAc(b1-3)Man
Summary of the method: as §1

[26] = target: GlcNAc(b1-4)GlcNAc(b1-4)GlcNAc(b1-4)GlcNAc(b1-4)GlcNAc
Summary of the method: as §1

Kdn(a2-3)Gal(b1-3)GalNAc = target: Kdn(a2-3)Gal(b1-3)GalNAc
Summary of the method: as §1

[27] = target: Man(a1-3)[Man(a1-6)]Man(a1-6)[Man(a1-3)]Man
Summary of the method: as §1

[28] = target: Neu5Ac(a2-3)Gal(b1-3)GlcNAc(b1-2)Man(a1-3)[Neu5Ac(a2-3)Gal(b1-3)GlcNAc(b1-2)Man(a1-6)]Man(b1-4)GlcNAc(b1-4)GlcNAc
Summary of the method: as §1

[29] = target: Neu5Ac(a2-3)Gal(b1-4)GlcNAc(b1-3)Gal(b1-4)GlcNAc(b1-3)GalNAc
Summary of the method: as §1

[30] = target: Neu5Ac(a2-3)Gal(b1-4)[Fuc(a1-3)]GlcNAc(b1-2)Man
Summary of the method: as §1

[31] = target: Neu5Ac(a2-3)Gal(b1-4)[Fuc(a1-3)]GlcNAc(b1-3)GalNAc
Summary of the method: as §1

[32] = target: Neu5Ac(a2-3)Gal6S(b1-4)GlcNAc
Summary of the method: as §1

[33] = target: Neu5Ac(a2-6)Gal(b1-4)GlcNAc(b1-2)Man(a1-3)[Man(a1-6)]Man(b1-4)GlcNAc(b1-4)GlcNAc
Summary of the method: as §1

[34] = target: Neu5Ac(a2-6)Gal(b1-4)GlcNAc(b1-3)Gal(b1-4)GlcNAc(b1-3)Gal(b1-4)GlcNAc
Summary of the method: as §1

[35] = target: Neu5Ac(a2-6)Gal(b1-4)GlcNAc(b1-3)Gal(b1-4)[Fuc(a1-3)]GlcNAc(b1-3)Gal(b1-4)[Fuc(a1-3)]GlcNAc
Summary of the method: as §1

[36] = target: Neu5Ac(a2-6)Gal(b1-4)GlcNAc(b1-6)[Gal(b1-3)]GalNAc
Summary of the method: as §1

[37] = target: Neu5Ac(a2-8)Neu5Ac(a2-8)Neu5Ac(a2-3)[Gal(b1-3)GalNAc(b1-4)]Gal(b1-4)Glc
Summary of the method: as §1

[38] = target: Neu5Gc(a2-3)Gal(b1-4)GlcNAc(b1-3)Gal(b1-4)GlcNAc(b1-2)Man(a1-3)[Neu5Gc(a2-3)Gal(b1-4)GlcNAc(b1-3)Gal(b1-4)GlcNAc(b1-2)Man(a1-6)]Man(b1-4)GlcNAc(b1-4)GlcNAc
Summary of the method: as §1

[39] = target: Neu5Gc(b2-6)Gal(b1-4)GlcNAc
Summary of the method: as §1

B1: Thrombomodulin Extracellular (Mus musculus), P15306 (protein)
chain: MLGIFFLGVLAPASLGLSALAKLQPTGSQCVEHECFALFQGPATFLDASQACQRLQGHLMTVRSSVAADVISLLLSQSSMDLGPWIGLQLPQGCDDPVHLGPLRGFQWVTGDNHTSYSRWARPNDQTAPLCGPLCVTVSTATEAAPGEPAWEEKPCETETQGFLCEFYFTASCRPLTVNTRDPEAAHISSTYNTPFGVSGADFQTLPVGSSAAVEPLGLELVCRAPPGTSEGHWAWEATGAWNCSVENGGCEYLCNRSTNEPRCLCPRDMDLQADGRSCARPVVQSCNELCEHFCVSNAEVPGSYSCMCETGYQLAADGHRCEDVDDCKQGPNPCPQLCVNTKGGFECFCYDGYELVDGECVELLDPCFGSNCEFQCQPVSPTDYRCICAPGFAPKPDEPHKCEMFCNETSCPADCDPNSPTVCECPEGFILDEGSVCTDIDECSQGECFTSECRNFPGSYECICGPDTALAGQISKDCDPIPVREDTKEEEGSGEPPVSPTPGSPTGPPSARPVHSGVLIGISIASLSLVVALLALLCHLRKKQGAARAELEYKCASSAKEVVLQHVRTDRTLQKF
glycan array binding signal (z-score) (Fuc(a1-2)Gal(b1-3)GalNAc): -0.717 | glycan array binding signal (z-score) [1]: -0.952 | glycan array binding signal (z-score) [2]: 2.48 | glycan array binding signal (z-score) [3]: 0.406 | glycan array binding signal (z-score) [4]: -0.221 | glycan array binding signal (z-score) [5]: 0.048 | glycan array binding signal (z-score) [6]: 1.38 | glycan array binding signal (z-score) [7]: 2.8 | glycan array binding signal (z-score) [8]: -1.18 | glycan array binding signal (z-score) [9]: -0.162 | glycan array binding signal (z-score) [10]: 1.79 | glycan array binding signal (z-score) [11]: -0.513 | glycan array binding signal (z-score) (Gal(a1-3)Gal(b1-4)GlcNAc): -0.81 | glycan array binding signal (z-score) [12]: -2.66 | glycan array binding signal (z-score) (Gal(a1-4)Gal(b1-4)GlcNAc): -0.239 | glycan array binding signal (z-score) [13]: 1.73 | glycan array binding signal (z-score) [14]: 0.655 | glycan array binding signal (z-score) [15]: 0.399 | glycan array binding signal (z-score) [16]: -0.059 | glycan array binding signal (z-score) [17]: 2.94 | glycan array binding signal (z-score) [18]: -1.49 | glycan array binding signal (z-score) [19]: -0.135 | glycan array binding signal (z-score) [20]: -0.329 | glycan array binding signal (z-score) [21]: 2.27 | glycan array binding signal (z-score) [22]: 2.97 | glycan array binding signal (z-score) (GalNAc(b1-3)GlcNAc): -0.126 | glycan array binding signal (z-score) (GalNAc(b1-4)Gal(b1-4)Glc): 3.27 | glycan array binding signal (z-score) [23]: 2.52 | glycan array binding signal (z-score) [24]: 1.85 | glycan array binding signal (z-score) [25]: -0.332 | glycan array binding signal (z-score) (GlcNAc(b1-3)Man): 0.187 | glycan array binding signal (z-score) [26]: 1.75 | glycan array binding signal (z-score) (Kdn(a2-3)Gal(b1-3)GalNAc): -0.442 | glycan array binding signal (z-score) [27]: 2.92 | glycan array binding signal (z-score) [28]: 2.55 | glycan array binding signal (z-score) [29]: -0.036 | glycan array binding signal (z-score) [30]: -1.17 | glycan array binding signal (z-score) [31]: 2.09 | glycan array binding signal (z-score) [32]: -0.167 | glycan array binding signal (z-score) [33]: 2.56 | glycan array binding signal (z-score) [34]: -0.19 | glycan array binding signal (z-score) [35]: -0.473 | glycan array binding signal (z-score) [36]: -1.23 | glycan array binding signal (z-score) [37]: 2.49 | glycan array binding signal (z-score) [38]: 1.29 | glycan array binding signal (z-score) [39]: -0.009
